From PubChem
Rows were chosen to be rich in hits. Some 4.7% of all compounds tested hit in one or more screens of this group.
tim23-1 inh: growth inhibitors of tim23-1 mutant yeast, primary screen, luminescence, uHTS; inhibition, % at 20 µM; 330,000 compounds, 1.3% hits; AID 463212, 2010; S. cerevisiae tim23-1 growth, BacTiter-Glo luminescence, 24 h;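 active = growth inhibition of the mutant yeast at or above 50%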;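 note: temperature-sensitive mutant grown at 25 °C; plate controls were DMSO-treated mutant yeast for no effect and medium wells lacking yeast for full effect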
SKKanGAS inh: S. pyogenes SKKanGAS growth inhibitors in kanamycin, primary screen, streptokinase expression inhibitor project, SKKanGAS strain, BacTiter-Glo luminescence; 6 h; inhibition, % at 7.5 µM; 300,000 compounds, 1.3% hits; AID 1662, 2009;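 active = mean replicate score, as percent of positive control median, at least 50; inconclusive = mean below 50 but one replicate at or above 50; inactive = mean and every replicate below 50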;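 note: strain carries kanamycin resistance gene driven by streptokinase promoter and grows in 40 µg/ml kanamycin; loss of luminescence reflects streptokinase promoter inhibition or plain growth inhibition; 0% = median of DMSO wells and 100% = positive control at its reference dose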
tim10-1 inh: growth inhibitors of tim10-1 mutant yeast, primary screen, luminescence, uHTS. 330,000 compounds, 2.2% hits. S. cerevisiae tim10-1 ts strain growth, BacTiter-Glo, 24 h. inhibition, % at 20 µM. AID 463190, 2010;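 active = inhibition of at least 40%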;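 note: mutant grown at 25 °C; 0% = DMSO wells with yeast and 100% = wells holding no yeast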
TIM10 inh: growth inhibitors of isogenic TIM10 control yeast, primary screen, counter-screen for tim10-1 yeast inhibitor project, luminescence, uHTS; 330,000 compounds, 1.4% hits; inhibition, % at 10 µM; S. cerevisiae TIM10 strain growth, BacTiter-Glo luminescence, 24 h;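 active = inhibition of 40% or more at the single tested concentration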;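 note: wild-type TIM10 isogenic control strain grown at permissive 25 °C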
Calb FLC: C. albicans growth inhibition with fluconazole, primary screen, CaCi-2 strain, Alamar Blue fluorescence. C. albicans CaCi-2 (fluconazole-resistant clinical isolate) + fluconazole, 48 h. growth inhibition, % (test concentration not listed). 300,000 compounds, 0.57% hits. AID 1979, 2009;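 active = growth inhibition above about 58% in most replicates, limit read from the data, passing the limit was not always enough; inconclusive = exactly half the replicates above a set limit; inactive = most replicates below a set limit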;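 note: all wells also contain fluconazole at 8 µg/ml as a sub-toxic cotreatment; 0% = median of DMSO wells and 100% = median of geldanamycin control wells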
PfHsp90 set2: growth inhibition of PfHsp90-expressing yeast, primary screen, antimalarial PfHsp90 inhibitor project, S. cerevisiae, BacTiter-Glo luminescence, single point, set 2; BacTiter-Glo ATP, 48 h; yeast lacking PDR1 and PDR3 efflux regulators; inhibition, % at 9.4 µM; 310,000 compounds, 0.32% hits; AID 504621, 2011;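 active = every replicate shows inhibition above about 80%, whatever the replicate mean, limit read from the data; inconclusive = mean inhibition reaches the set limit but some replicate falls short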;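 note: 0% = DMSO neutral controls and 100% = 20 µM radicicol positive controls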
tim10-1 conf: growth inhibitors of tim10-1 mutant yeast, confirmation, single concentration, luminescence, S. cerevisiae; 7,400 compounds, 56% hits; inhibition, % at 20 µM; shares compounds with tim10-1 inh; S. cerevisiae tim10-1 ts strain growth, BacTiter-Glo, 24 h;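 active = inhibition of yeast growth at or above a set limit in either of two repeat tests at 20 µM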;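 note: tim10-1 mutant grown at permissive 25 °C to find synthetic lethal compounds; 0% = DMSO yeast wells and 100% = medium wells without yeast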
* hit, by the source's call.

Results for Nc1ncnc2c1ncn2[C@@H]1O[C@H](CNCc2ccccc2OCC(=O)N2CCCCC2)[C@@H](O)[C@H]1O ?
tim23-1 inh: 6; tim10-1 inh: 7; TIM10 inh: -6; PfHsp90 set2: 7

Results for CCCOC(=O)c1ccc(Oc2c(-c3ccc(O)cc3O)n[nH]c2C)cc1 ?
tim23-1 inh: -111; SKKanGAS inh: 55*; tim10-1 inh: 55*; TIM10 inh: 21; Calb FLC: -3; PfHsp90 set2: -40; tim10-1 conf: 9

Results for O=C(NC1CC1)c1sc2cc(Cl)ccc2c1Cl ?
tim23-1 inh: 9; SKKanGAS inh: 0; tim10-1 inh: 2; TIM10 inh: -1; Calb FLC: -1; PfHsp90 set2: -13

What do the screens show for `CCN(CC1COc2ccccc2O1)C(=S)Nc1ccccc1` (stereo unspecified)?
tim23-1 inh: 49; SKKanGAS inh: 6; tim10-1 inh: 44*; TIM10 inh: 29; Calb FLC: -11; PfHsp90 set2: -9; tim10-1 conf: 15*

Results for COC(=O)c1cc(CN2CCN(c3ccccc3)CC2)ccc1O ?
tim23-1 inh: 14; SKKanGAS inh: 2; tim10-1 inh: 2; TIM10 inh: -18; Calb FLC: -1; PfHsp90 set2: 3

What do the screens show for `COc1ccc(/C=C2\CCC/C(=C\c3ccc(OC)c(OC)c3OC)C2=O)c(OC)c1OC`?
tim23-1 inh: 35; SKKanGAS inh: -7; tim10-1 inh: 41*; TIM10 inh: 21; Calb FLC: 6; PfHsp90 set2: -10; tim10-1 conf: 22

Results for COc1ccc(C2=NN(C(=O)CSc3nnc(-c4ccccc4F)o3)C(c3ccco3)C2)cc1 (stereo unspecified) ?
tim23-1 inh: 42; SKKanGAS inh: 20; tim10-1 inh: 48*; TIM10 inh: 26; Calb FLC: 6; PfHsp90 set2: 3; tim10-1 conf: 38*

What do the screens show for `Nc1cc(=O)[nH]c(SCC(=O)N2CCC(Cc3ccccc3)CC2)n1`?
tim23-1 inh: 0; tim10-1 inh: 1; TIM10 inh: -3; PfHsp90 set2: 39

Results for NC(=O)C1CCN(C(=O)/C(=C/c2ccccc2)NC(=O)c2ccccc2)CC1 ?
tim23-1 inh: -3; SKKanGAS inh: 3; tim10-1 inh: -16; TIM10 inh: 0; Calb FLC: -2; PfHsp90 set2: 4

Results for COc1ccccc1-c1cc2ccccc2[nH]1 ?
tim23-1 inh: 29; SKKanGAS inh: 6; tim10-1 inh: 51*; TIM10 inh: 18; Calb FLC: 20; PfHsp90 set2: -19; tim10-1 conf: 33*

What do the screens show for `COc1cccc(/C=C2/Oc3ccccc3N(CC(=O)NCC3CCCO3)C2=O)c1` (stereo unspecified)?
tim23-1 inh: 15; SKKanGAS inh: 7; tim10-1 inh: 32; TIM10 inh: 12; Calb FLC: -11; PfHsp90 set2: -12

How did CCCC(=O)OCC(=O)Nc1ccc([N+](=O)[O-])cc1C#N do in these assays?
tim23-1 inh: 10; SKKanGAS inh: 2; tim10-1 inh: 17; TIM10 inh: 4; Calb FLC: 5; PfHsp90 set2: 10

How did COc1ccc(Cl)cc1NC(=O)CSc1nc(C)cc(C)n1 do in these assays?
tim23-1 inh: 30; SKKanGAS inh: 6; tim10-1 inh: 41*; TIM10 inh: -1; Calb FLC: 12; PfHsp90 set2: 2; tim10-1 conf: 17

How did Cn1cccc1C(=O)NC(=O)COC(=O)c1ccc(S(C)(=O)=O)cc1 do in these assays?
tim23-1 inh: 10; tim10-1 inh: 1; TIM10 inh: -3; PfHsp90 set2: -31

Results for CNc1ccc(Br)cc(C(=O)/C=C/c2cccc(Cl)c2Cl)c1=O ?
PfHsp90 set2: 22

What do the screens show for `COc1cc2c(cc1NC(=O)Nc1ccc(C)cc1)oc1ccccc12`?
tim23-1 inh: 13; SKKanGAS inh: 3; tim10-1 inh: 43*; TIM10 inh: 30; Calb FLC: 1; PfHsp90 set2: 36; tim10-1 conf: 41*

How did NNC(=O)c1cc(S(=O)(=O)N2CCOCC2)c[nH]1 do in these assays?
tim23-1 inh: -7; tim10-1 inh: -21; TIM10 inh: -9; PfHsp90 set2: 17

How did Cc1cccc(-n2nc(C(=O)c3ccco3)cc(-c3nc4ccccc4[nH]3)c2=N)c1 do in these assays?
tim23-1 inh: 17; SKKanGAS inh: inconclusive; tim10-1 inh: 50*; TIM10 inh: 27; Calb FLC: 97*; PfHsp90 set2: 4; tim10-1 conf: 25

How did O=C(Nn1c(SCc2ccc(F)cc2)nc2ccsc2c1=O)c1ccccc1 do in these assays?
tim23-1 inh: 26; SKKanGAS inh: 4; tim10-1 inh: 40*; TIM10 inh: 20; Calb FLC: -46; PfHsp90 set2: -39; tim10-1 conf: 19

Results for Cn1c(-c2ccccc2O)cc2ccccc21 ?
tim23-1 inh: 39; SKKanGAS inh: 1; tim10-1 inh: 48*; TIM10 inh: 25; Calb FLC: 6; PfHsp90 set2: 22; tim10-1 conf: 29*

What do the screens show for `COc1ccccc1-c1ccc(/C=C2/C=C(CC(C)C)OC2=O)o1`?
tim23-1 inh: 31; SKKanGAS inh: 1; tim10-1 inh: 42*; TIM10 inh: 22; Calb FLC: 14; PfHsp90 set2: 6; tim10-1 conf: 36*

What do the screens show for `O=C(CCl)NC(=O)NC12CC3CC(CC(C3)C1)C2`?
SKKanGAS inh: 0; Calb FLC: inconclusive; PfHsp90 set2: 16

Results for CCCCOC(=O)/C(=C/C=C/c1ccccc1)NC(=O)c1ccccc1 ?
tim23-1 inh: 30; SKKanGAS inh: -3; tim10-1 inh: 38; TIM10 inh: 32; Calb FLC: -9; PfHsp90 set2: -39

What do the screens show for `O=C(CSc1ccc2nnc(CCNC(=O)c3ccccc3)n2n1)NCCc1ccccc1`?
tim23-1 inh: -8; SKKanGAS inh: -3; tim10-1 inh: 3; TIM10 inh: 8; Calb FLC: -4; PfHsp90 set2: -6

What do the screens show for `CC(C(=O)Nc1ccc(Cl)cc1Cl)N1C(=O)NC2(CCCCCCC2)C1=O` (stereo unspecified)?
tim23-1 inh: 30; tim10-1 inh: 35; TIM10 inh: 6; PfHsp90 set2: -2
